# A549 viability: A549 cytotoxicity, counter-screen for Nrf2 inhibitors. A549 ARE-Fluc cells, CellTiter-Fluor viability, 18-24 h. Potency, µM (top dose mostly 46 µM), inactives show at the highest dose activity change, negative = cytotoxicity, most hits filed as inhibitors. 0.16% of 390,000 active. AID 504648; also: % is scaled to controls: 0 for no effect and ±100 for the full control effect
#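 A549 ARE_Fluc cells in 5% FBS OPTI-MEM were exposed to compounds in concentration-response for 18-24 h at 37 deg C. Viability was read by CellTiter-Fluor fluorescence (Ex 405/Em 525) after 30 min, before the luciferase read.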
# Nrf2 inh: Nrf2 pathway inhibition | A549 ARE-Fluc reporter, luciferase luminescence, 18-24 h | Potency, µM (highest dose often 46 µM), for inactives: top-dose activity change, negative = inhibition, most hits filed as inhibitors | 2.1% of 360,000 active | AID 504444; also: % is scaled to controls: 0 for no effect and ±100 for the full control effect; nearly all actives have a fitted effect of over 60% in size
#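 Quantitative HTS in A549 cells stably bearing an antioxidant response element-firefly luciferase construct. Inhibition of Nrf2-driven transcription was scored by luminescence after 18-24 h of compound exposure at 37 °C.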
# PINK1 expr mod: modulators of PINK1 expression | PINK1 immunofluorescence, high-content cytometry, 24 h | Potency, µM (highest dose often 76.6 µM), for the others: top-dose activation (PINK1 increase), usual class: activators | 0.2% of 410,000 active | AID 624263; active = well fitted activation curve with a large enough effect; inconclusive = small, poorly fitted or top-dose-only effect; cell line not stated here; also: % of control where 0% means no effect; nearly all actives have a fitted effect of over 65% in size
#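 PINK1 protein level read as immunofluorescence by microplate cytometer in a fixed, stained stable cell line after 24 h exposure to five compound concentrations, with CCCP as control.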
# Nrf2 activator: activators of Nrf2 (ARE) signaling; AREc32 ARE-luciferase reporter (MCF7-derived line), luminescence, 24 h; Potency, µM (titrated, usually from 46.1 µM), for the others: at the top dose activation, usual class: activators; 0.31% of 410,000 active; AID 624171; also: % of control where 0% means no effect; nearly all actives have a fitted effect of over 65% in size
#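 For detection, Steady-Glo was added and plates sat 30 min at RT; before that, AREc32_Fluc cells grown overnight in OPTI-MEM/5% FBS had been treated with 23 nL compound for 24 hr at 37 deg C.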
# Epigenetic reg: derepresses silenced GFP reporter in murine cells | murine LDR cells, GFP reporter derepression, 30 h | Potency, µM (doses to about 53.9 µM), for the others: at the top dose GFP activation, most hits filed as activators | 0.2% of 280,000 active | AID 1865; also: % of control where 0% means no effect; nearly all actives have a fitted effect of over 60% in size
#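 Derepression of a silenced CMV-GFP reporter in murine LDR cells is scored by enumerating GFP-positive cells with a laser-scanning microplate cytometer after 30 hours of treatment at 37 C.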
# Starred values were filed as active, the others as inactive; ? = inconclusive; . = no result shown; [ ] = another dose, or the depositor's remark. This is a sample that favours compounds with a hit; in the whole collection about 2.4% have one here. Unless noted, calls follow the shape of the dose curve; as a rule, active = well fitted curve in the direction sought with a large enough effect; inconclusive = small, poorly fitted or top-dose-only effect, or another doubt; inactive = no such curve, though single readings can be large; an effect the other way counts as inactive or inconclusive. Potency is read from the fitted curve at half-maximal effect.
SMILES,A549 viability,Nrf2 inh,PINK1 expr mod,Nrf2 activator,Epigenetic reg
COc1cc2c(cc1NC(=O)c1cccc([N+](=O)[O-])c1)oc1ccccc12,18µM*,16µM*,2%,9%,1%
CCCCCCSc1cccc(-c2nc3cc(C)ccn3c2NCc2ccccc2)c1,-7%,6%,?,-1%,.
COc1ccc(N(CC(=O)NCCc2cccc(C)c2)S(=O)(=O)c2c(C)noc2C)cc1,0%,?,3%,0%,0%
O=C(Cn1nc(-c2ccccc2)nc(Cc2ccccc2)c1=O)Nc1ccccc1,1%,.,-1%,-1%,1%
COc1ccc(OC)c(-c2cc(Cl)c3c(c2)CC(CNC(=O)[C@@H]2CCCN2C(C)=O)O3)c1 (stereo partly specified),.,.,0%,.,.
COCCCc1cc(F)c(S(=O)(=O)N2CCN(S(=O)(=O)c3ccc4c(c3)OCCO4)CC2)cc1F,1%,-23%,.,.,.
CCc1ccc2nc(N(CCCN(C)C)C(=O)c3ccc(C(=O)c4ccccc4)cc3)sc2c1,?,13µM*,-2%,-3%,.
CCc1cccc(NC(=O)C2CCC(CNS(=O)(=O)c3ccc4c(c3)CCCC(=O)N4)CC2)c1 (stereo unspecified),0%,13µM*,0%,10%,2%
CC(C)N1C[C@@H](Sc2ccccn2)C[C@H]1C(=O)Nc1ccc2c(c1)Nc1ccccc1CC2,.,.,0%,.,.
O=C(CCl)NCCCN(C(=O)C(Cl)Cl)c1ccc([N+](=O)[O-])cc1,?,?,-1%,11µM*,0%
O=C(c1ccco1)c1cn(CCOc2ccc(Cl)cc2)c2ccccc12,-1%,5%,0%,0%,-1%
COc1cccc(C(=O)N2CCCC(c3nc(SCCN4CCOCC4)ncc3C)C2)c1 (stereo unspecified),.,.,2%,.,.
COc1cccc(-c2cc3c(c(OC)c2)OCCN(Cc2cccn2-c2ccccn2)C3)c1,.,.,-1%,.,.
COc1ccc(OC)c(-c2c3cc(O)c(=O)cc-3oc3cc(O)c(O)cc23)c1,21µM*,-54%,6%,3%,3%
CCc1ccc(NS(=O)(=O)c2ccc3[nH]c(=O)[nH]c3c2)cc1,-2%,-11%,1%,0%,0%
COc1ccc(-c2nc3cnc(Nc4ccccc4)nc3n(CCC#N)c2=O)cc1,.,.,11µM*,.,.
COc1cc(C2C=C(Nc3ccccc3)C(=O)N2c2ccccc2)ccc1O (stereo unspecified),?,18µM*,0%,3%,-1%
COc1cc(CN2CCC3(CCC(CNC(=O)c4cc(C)nn4C)O3)CC2)ccc1F (stereo unspecified),.,.,0%,.,.
Cc1c(CC(=O)NCCc2ccccc2F)c(=O)oc2c(C)c3occ(C(C)(C)C)c3cc12,-3%,9%,1%,-1%,-2%
Cc1ncc2c(c1CNC(=O)/C=C/c1cccs1)CCN(C(=O)c1c(C)noc1C)C2,.,.,0%,.,.
CCC(C)(C)C1CCC2(CC1)NC(=O)N(CC(=O)N(C)CC(=O)Nc1ccccc1C(F)(F)F)C2=O (stereo unspecified),-20%,15µM*,1%,-1%,.
O=C(COc1ccccc1Br)Nc1ccc(S(=O)(=O)N2CCCC2)cc1,-4%,13µM*,1%,0%,.
CCn1c(C(=O)N2CCCC(C(=O)NCCCc3ccccc3)C2)cc2sccc21 (stereo unspecified),?,16µM*,.,3%,-1%
COc1ccc(C2C(C(=O)Nc3ccccc3)=C(C)Nc3nc(-c4ccccc4)nn32)c(OC)c1 (stereo unspecified),-7%,?,3%,6%,0%
Cc1sc2c3ccsc3ccc2[n+]1C,-3%,2%,2%,1%,-1%
SMILES,A549 viability,Nrf2 inh,PINK1 expr mod,Nrf2 activator,Epigenetic reg
CC(C)(C)Cc1c(-c2cccc(Cl)c2)nc2ccc(Br)cn12,.,.,?,11%,.
Cc1ccc(NC(=O)CN2C(=O)COc3ccc(S(=O)(=O)N4CCCCCC4)cc32)cc1Cl,?,?,1%,0%,-4%
O=C(N/N=C/c1ccc(OC(=O)c2ccccc2Cl)cc1)c1cc(O)cc(O)c1,1%,6.5µM*,6%,0%,.
CCOc1ccc(N(CC(=O)Nc2ccccc2C)S(=O)(=O)c2c(C)noc2C)cc1,1%,27%,8%,-2%,1%
Fc1ccc2[nH]c3c(NCc4ccco4)ncnc3c2c1,-11%,12µM*,0%,.,.
Cc1ccc(NC(=O)c2ccc(CNS(=O)(=O)c3ccc4c(c3)C(C)(C)C(=O)N4C)cc2)cc1C,-29%,18µM*,-1%,0%,0%
O=[N+]([O-])c1ccc(C2=Nc3cc(Cl)ccc3OC2)cc1,-5%,?,?,13µM*,2%
O=C1C(Cl)=C(Nc2ccccc2O)C(=O)N1c1ccccc1,-10%,18%,-3%,?,4%
CC(NC(=O)c1ccco1)c1nnc2n1CCN(Cc1ccc(N3CCCC3)cc1)CC2 (stereo unspecified),.,.,0%,.,.
O=C(Cc1ccccc1)Nc1scc(-c2ccccc2)c1C(=O)N1CCOCC1,3%,11%,-2%,0%,0%
O=[N+]([O-])c1ccc(-c2nc(C(Cl)Cl)c3ccccc3n2)cc1,?,15µM*,0%,3%,0%
O=C(Nc1ccc(Br)c2ccccc12)c1ccc2ccccc2c1O,?,?,25µM*,-1%,5%
COc1cccc(C(=O)Nc2c(C(=O)N3CCN(c4ccc(F)cc4)CC3)oc3ccccc23)c1,10%,?,-1%,0%,2%
Cc1oc(-c2ccccc2)nc1Cn1cccc1C1=NC(c2ccccc2)CO1 (stereo unspecified),-9%,21µM*,5%,0%,-1%
COc1ccccc1NC(C)C(=O)c1c[nH]c2ccccc12 (stereo unspecified),.,.,0%,.,.
COc1ccc(OC)c(-c2nnc3n2N=C(c2ccc(OC)c(OCC4CC4)c2)CS3)c1,?,15µM*,0%,0%,.
C=C1C(=O)C=C2CN(C(=O)c3ccccc3)[C@@](Cc3ccc(F)cc3)(C(=O)OC)[C@@H]12,10µM*,13µM*,7%,-3%,12%
Cc1oc(-c2ccc(C(=O)NCCc3ccc(Cl)cc3)cc2)nc1CSc1ccccc1,-1%,-3%,16%,-1%,-2%
CCn1c(=NC(=O)CS(=O)(=O)c2ccc(F)cc2)sc2cccc(OC)c21,-1%,21µM*,2%,0%,.
Cc1ccc(CSc2ncn(-c3ccccc3)n2)cc1,20%,22%,2%,1%,-2%
O=C(N=Nc1c(O)[nH]c2ccc(Br)cc12)c1ccco1,.,.,2%,5µM*,.
CCOC(=O)c1[nH]c(C)c(CCC(=O)N2CCN(c3cc(C)ccc3C)CC2)c1C,-2%,.,1%,0%,0%
CCC(Sc1nc(C)cc(C)n1)C(=O)NC1=NN=C(c2ccc(C)cc2)CS1 (stereo unspecified),?,?,14µM*,?,3%
C(/C=C/c1ccccn1)=C\c1ccccc1,-8%,?,2%,13µM*,.
Cc1nc2cc(NC(=O)c3ccc([N+](=O)[O-])s3)ccc2s1,-12%,6.5µM*,2%,6%,.

# High-throughput results from PubChem.
